According to the supplement of paper PMC11732987, “Enantioselective OTUD7B fragment discovery through chemoproteomics screening and high-throughput optimisation” (Communications Chemistry, 2025):

Assays:
Test in all cases: log2 ratio of Biotin-Ahx-Ub-VS probe labelling (fragment/DMSO); higher = less target engagement (more negative = stronger competition), active = hit call of the paper (q ≤ 0.05, log2 ratio ≤ -1)
Conditions in all cases: compound concentration: 200 uM; treatment time: 3 h
[1] = biological target: T1, ALG13 (UniProt Q9NP73)
T1 sequence (whole entry): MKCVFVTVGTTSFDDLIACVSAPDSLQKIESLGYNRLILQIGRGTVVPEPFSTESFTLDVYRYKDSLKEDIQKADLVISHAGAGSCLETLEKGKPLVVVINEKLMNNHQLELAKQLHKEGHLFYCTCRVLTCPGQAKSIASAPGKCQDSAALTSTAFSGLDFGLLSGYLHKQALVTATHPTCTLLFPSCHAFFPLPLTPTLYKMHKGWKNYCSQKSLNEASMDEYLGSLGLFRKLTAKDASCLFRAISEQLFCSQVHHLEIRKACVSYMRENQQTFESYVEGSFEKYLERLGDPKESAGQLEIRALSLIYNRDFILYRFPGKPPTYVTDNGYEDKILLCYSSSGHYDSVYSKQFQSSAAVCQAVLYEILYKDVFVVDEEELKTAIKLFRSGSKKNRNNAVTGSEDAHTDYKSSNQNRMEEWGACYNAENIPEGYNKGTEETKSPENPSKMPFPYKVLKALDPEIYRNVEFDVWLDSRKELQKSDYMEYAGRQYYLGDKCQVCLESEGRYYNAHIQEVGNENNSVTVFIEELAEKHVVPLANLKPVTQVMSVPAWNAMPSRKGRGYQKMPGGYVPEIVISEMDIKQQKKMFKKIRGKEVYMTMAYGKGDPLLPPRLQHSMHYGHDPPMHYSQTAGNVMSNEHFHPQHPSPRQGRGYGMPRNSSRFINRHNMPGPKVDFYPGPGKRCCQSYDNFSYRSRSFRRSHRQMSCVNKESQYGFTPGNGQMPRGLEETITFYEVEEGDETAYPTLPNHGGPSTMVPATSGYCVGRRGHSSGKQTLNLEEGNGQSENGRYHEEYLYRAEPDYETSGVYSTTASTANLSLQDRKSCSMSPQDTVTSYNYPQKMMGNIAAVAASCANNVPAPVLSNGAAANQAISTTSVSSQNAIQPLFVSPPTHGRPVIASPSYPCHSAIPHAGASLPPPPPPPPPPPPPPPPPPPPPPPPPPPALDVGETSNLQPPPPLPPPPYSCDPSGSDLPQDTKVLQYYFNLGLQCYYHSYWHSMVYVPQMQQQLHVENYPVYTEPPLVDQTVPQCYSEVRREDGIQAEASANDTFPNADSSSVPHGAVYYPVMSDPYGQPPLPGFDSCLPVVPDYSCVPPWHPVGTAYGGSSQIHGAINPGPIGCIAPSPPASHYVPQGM
How it was run: (§1)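 Lysate from HEK293T cells, 495 µg per sample in Tris/CHAPS/IGEPAL buffer with protease inhibitors, was treated for 3 h in triplicate with fragment at 200 µM or vehicle. Biotin-Ahx-Ub-VS was next added at 0.5 µM final for 1 h. The labelled DUBs were enriched with NeutrAvidin, digested with LysC and trypsin, and run by diaPASEF LC-MS/MS, with values given as average log2 fragment/vehicle ratios by unpaired t-test on global-median-normalised Spectronaut quantities of proteins with ≥2 unique peptides.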

[2] = biological target: ATXN3 (UniProt P54252)
Sequence of ATXN3 (P54252 whole entry): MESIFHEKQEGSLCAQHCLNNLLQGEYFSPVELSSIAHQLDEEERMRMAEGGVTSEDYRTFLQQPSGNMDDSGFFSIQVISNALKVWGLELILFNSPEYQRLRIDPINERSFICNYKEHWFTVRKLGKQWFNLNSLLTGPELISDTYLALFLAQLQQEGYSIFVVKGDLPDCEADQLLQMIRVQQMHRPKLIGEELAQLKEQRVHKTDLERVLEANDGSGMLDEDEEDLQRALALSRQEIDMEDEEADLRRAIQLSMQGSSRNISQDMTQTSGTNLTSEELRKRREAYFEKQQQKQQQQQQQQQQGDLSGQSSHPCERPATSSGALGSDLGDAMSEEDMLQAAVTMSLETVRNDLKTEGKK
How it was run: as §1

[3] = biological target: T2, BAP1 (UniProt Q92560)
T2 sequence (whole entry): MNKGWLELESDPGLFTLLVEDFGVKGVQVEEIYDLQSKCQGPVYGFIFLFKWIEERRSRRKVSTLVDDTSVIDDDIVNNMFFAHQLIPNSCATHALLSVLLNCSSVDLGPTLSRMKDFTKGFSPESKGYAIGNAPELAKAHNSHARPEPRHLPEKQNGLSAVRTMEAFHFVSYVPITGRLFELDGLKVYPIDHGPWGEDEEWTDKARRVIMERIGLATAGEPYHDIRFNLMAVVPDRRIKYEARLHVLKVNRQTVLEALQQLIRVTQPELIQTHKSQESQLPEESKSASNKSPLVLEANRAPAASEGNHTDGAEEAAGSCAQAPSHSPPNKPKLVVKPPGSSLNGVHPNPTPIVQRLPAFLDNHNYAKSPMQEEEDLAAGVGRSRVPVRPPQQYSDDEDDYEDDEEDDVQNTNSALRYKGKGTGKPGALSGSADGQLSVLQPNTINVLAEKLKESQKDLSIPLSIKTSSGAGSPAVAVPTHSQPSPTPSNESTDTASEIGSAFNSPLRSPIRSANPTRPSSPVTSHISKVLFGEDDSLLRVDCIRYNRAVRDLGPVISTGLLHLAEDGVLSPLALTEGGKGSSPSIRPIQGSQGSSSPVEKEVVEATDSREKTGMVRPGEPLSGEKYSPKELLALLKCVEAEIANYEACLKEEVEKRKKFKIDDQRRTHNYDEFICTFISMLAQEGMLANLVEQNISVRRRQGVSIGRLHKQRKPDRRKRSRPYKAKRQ
How it was run: as §1

[4] = biological target: EIF3F (UniProt O00303)
Sequence of EIF3F (O00303 whole entry): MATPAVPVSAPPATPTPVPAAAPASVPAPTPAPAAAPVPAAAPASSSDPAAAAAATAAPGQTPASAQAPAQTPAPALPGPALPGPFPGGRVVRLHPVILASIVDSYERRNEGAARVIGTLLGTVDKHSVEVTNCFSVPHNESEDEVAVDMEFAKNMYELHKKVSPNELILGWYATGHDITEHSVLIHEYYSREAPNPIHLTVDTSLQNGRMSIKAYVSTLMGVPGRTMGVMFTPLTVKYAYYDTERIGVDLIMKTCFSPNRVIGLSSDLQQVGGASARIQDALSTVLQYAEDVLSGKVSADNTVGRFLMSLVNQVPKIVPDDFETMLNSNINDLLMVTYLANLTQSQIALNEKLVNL
How it was run: as §1

[5] = biological target: EIF3H (UniProt O15372)
Sequence of EIF3H (O15372 whole entry): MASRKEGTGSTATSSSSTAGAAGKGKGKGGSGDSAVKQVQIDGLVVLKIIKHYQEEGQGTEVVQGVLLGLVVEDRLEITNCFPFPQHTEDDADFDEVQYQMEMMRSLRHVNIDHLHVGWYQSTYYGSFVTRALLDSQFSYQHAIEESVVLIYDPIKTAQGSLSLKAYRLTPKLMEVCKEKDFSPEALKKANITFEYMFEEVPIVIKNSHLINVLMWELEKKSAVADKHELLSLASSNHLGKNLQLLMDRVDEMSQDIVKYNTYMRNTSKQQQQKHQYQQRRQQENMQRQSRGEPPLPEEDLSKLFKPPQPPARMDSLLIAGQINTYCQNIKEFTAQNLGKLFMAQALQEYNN
How it was run: as §1

[6] = biological target: T3, FAM105A (UniProt Q9NUU6)
T3 sequence (whole entry): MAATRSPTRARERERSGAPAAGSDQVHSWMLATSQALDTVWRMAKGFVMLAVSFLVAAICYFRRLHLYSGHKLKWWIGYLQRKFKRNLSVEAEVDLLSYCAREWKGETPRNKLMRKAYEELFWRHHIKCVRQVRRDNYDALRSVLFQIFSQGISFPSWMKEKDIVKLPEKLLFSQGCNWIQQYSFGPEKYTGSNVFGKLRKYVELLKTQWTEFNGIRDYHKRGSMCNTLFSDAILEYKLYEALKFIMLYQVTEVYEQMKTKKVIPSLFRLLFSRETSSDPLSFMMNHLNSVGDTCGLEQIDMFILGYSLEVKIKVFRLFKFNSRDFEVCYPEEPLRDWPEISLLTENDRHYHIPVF
How it was run: as §1

[7] = biological target: OTUB1 (UniProt Q96FW1)
Sequence of OTUB1 (Q96FW1 whole entry): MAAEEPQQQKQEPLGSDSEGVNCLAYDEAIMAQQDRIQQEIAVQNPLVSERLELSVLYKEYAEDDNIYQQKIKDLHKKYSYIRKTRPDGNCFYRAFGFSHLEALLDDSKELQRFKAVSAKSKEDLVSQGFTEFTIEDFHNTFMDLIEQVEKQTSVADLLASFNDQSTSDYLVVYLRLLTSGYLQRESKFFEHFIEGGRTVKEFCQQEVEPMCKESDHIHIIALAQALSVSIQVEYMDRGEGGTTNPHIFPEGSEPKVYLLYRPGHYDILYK
How it was run: as §1

[8] = biological target: T4, OTUD4 (UniProt Q01804)
T4 sequence (whole entry): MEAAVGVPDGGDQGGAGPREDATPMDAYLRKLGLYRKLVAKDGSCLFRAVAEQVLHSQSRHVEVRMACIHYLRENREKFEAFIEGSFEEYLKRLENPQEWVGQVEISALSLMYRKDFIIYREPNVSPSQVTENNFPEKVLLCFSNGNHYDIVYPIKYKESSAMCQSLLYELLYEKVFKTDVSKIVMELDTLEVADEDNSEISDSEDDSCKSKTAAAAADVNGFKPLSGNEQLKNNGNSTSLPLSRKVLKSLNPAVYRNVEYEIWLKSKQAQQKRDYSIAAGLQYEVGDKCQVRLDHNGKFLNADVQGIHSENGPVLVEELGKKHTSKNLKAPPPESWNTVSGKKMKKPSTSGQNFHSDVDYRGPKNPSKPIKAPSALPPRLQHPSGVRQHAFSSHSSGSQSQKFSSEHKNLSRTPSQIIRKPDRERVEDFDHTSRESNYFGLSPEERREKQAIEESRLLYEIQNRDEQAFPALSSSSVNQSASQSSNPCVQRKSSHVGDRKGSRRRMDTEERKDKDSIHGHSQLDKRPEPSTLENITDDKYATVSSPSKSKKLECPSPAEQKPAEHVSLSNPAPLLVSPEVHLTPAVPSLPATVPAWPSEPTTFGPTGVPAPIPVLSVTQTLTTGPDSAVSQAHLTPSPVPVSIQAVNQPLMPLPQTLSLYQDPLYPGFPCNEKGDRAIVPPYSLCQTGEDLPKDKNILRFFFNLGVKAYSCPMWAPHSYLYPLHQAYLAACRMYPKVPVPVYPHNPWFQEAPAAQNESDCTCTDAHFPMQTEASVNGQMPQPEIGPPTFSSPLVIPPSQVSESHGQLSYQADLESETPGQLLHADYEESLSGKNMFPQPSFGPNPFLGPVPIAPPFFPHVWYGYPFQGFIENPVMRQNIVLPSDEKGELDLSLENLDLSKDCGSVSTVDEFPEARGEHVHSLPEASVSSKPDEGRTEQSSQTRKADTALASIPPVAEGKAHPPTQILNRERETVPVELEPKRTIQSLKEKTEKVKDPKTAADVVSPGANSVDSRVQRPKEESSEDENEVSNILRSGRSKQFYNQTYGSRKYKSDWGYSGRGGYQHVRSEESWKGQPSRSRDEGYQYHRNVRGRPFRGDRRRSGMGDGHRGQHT
How it was run: as §1

[9] = biological target: T5, OTUD5 (UniProt Q96G74)
T5 sequence (whole entry): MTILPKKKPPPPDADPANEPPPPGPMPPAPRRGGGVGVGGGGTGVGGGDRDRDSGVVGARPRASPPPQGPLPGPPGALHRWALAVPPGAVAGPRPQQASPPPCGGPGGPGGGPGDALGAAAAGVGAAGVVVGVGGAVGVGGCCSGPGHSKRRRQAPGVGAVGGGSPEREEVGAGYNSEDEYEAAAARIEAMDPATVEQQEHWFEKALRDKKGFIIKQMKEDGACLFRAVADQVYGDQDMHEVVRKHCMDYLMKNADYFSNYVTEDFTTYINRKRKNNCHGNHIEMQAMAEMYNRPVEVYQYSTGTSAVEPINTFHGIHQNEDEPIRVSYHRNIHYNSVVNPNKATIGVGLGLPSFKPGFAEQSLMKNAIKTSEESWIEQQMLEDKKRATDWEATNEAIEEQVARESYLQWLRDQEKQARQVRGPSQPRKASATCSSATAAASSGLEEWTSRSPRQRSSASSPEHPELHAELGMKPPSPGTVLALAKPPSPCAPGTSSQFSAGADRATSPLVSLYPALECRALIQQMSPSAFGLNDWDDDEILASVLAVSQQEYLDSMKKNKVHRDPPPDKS
How it was run: as §1

Measured: log2 ratio of Biotin-Ahx-Ub-VS probe labelling

Cl.O=C(CCl)N1CCc2ncncc2C1
inactive: [1] -0.17 | [2] -0.297 | [3] -0.732 | [4] -0.328 | [5] -0.29 | [6] 0.0971 | [7] -0.263 | [8] -0.304 | [9] -0.373
